Data published in PubChem BioAssay (EPA / NIEHS).
Calls of active or inactive are those of the source. How the source made its calls: active means hit-call score of the fitted dose curve at least 0.9, where 1 is the maximum; inactive means score below 0.9.

Experiments:
Conditions in all cases: mRNA level, 48 h; actives raise or lower the signal
[1] = read-out: Cytochrome P450 3A4 (Homo sapiens) (UniProt P08684); assay: LTEA_HepaRG_CYP3A4: Life Technologies and Expression Analysis (LTEA) Assay for CYP3A4 using HepaRG (AID 2283487)
Procedure, shortened: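 Differentiated HepaRG cells, plated 48 h, then dosed 48 h in serum-free induction medium with 0.5% DMSO, 8 half-log concentrations up to 100 uM, duplicate. CYP3A4 mRNA by qRT-PCR, normalized to ACTB/GAPDH/POLR2A; bidirectional fit versus DMSO.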

[2] = read-out: DNA damage-inducible transcript 3 (DDIT3), DDIT3 (gene 1649); assay: LTEA_HepaRG_DDIT3: Life Technologies and Expression Analysis (LTEA) Assay for DNA damage-inducible transcript 3 (DDIT3) using HepaRG (AID 2283488)
Procedure, shortened: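 qRT-PCR readout (Fluidigm TaqMan), housekeeping-normalized to ACTB, GAPDH, POLR2A. HepaRG cells, 48 h exposure, 8-point half-log series from 100 uM in 0.5% DMSO, duplicates. Gain or loss of signal fitted against DMSO baseline.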

[3] = read-out: Pro-epidermal growth factor (Homo sapiens) (UniProt P01133); assay: LTEA_HepaRG_EGF: Life Technologies and Expression Analysis (LTEA) Assay for Epidermal growth factor (EGF) using HepaRG (AID 2283489)
Procedure, shortened: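 EGF expression changes in human HepaRG cells are scored by bidirectional fitting relative to 0.5% DMSO controls. Chemicals are tested at eight half-log concentrations up to 100 uM for 48 h in serum-free induction medium.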

[4] = read-out: Ezrin (EZR), EZR (gene 7430); assay: LTEA_HepaRG_EZR: Life Technologies and Expression Analysis (LTEA) Assay for Ezrin (EZR) using HepaRG (AID 2283491)
Procedure, shortened: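 EZR transcript levels came from Fluidigm qRT-PCR and were normalized to three housekeeping genes after 48 h chemical exposure of HepaRG cells. Dosing used an 8-point half-log series with a 100 uM top concentration in 0.5% DMSO, tested in duplicate; both directions were fitted versus vehicle.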

[5] = read-out: Cytochrome P450 3A7 (Homo sapiens) (UniProt P24462); assay: LTEA_HepaRG_CYP3A7: Life Technologies and Expression Analysis (LTEA) Assay for CYP3A7 using HepaRG (AID 2283492)
Procedure, shortened: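 Cells were thawed, plated, cultured 48 h, then treated for a further 48 h with chemicals (eight-point half-log series from 100 uM, 0.5% DMSO). RNA was isolated and CYP3A7 expression quantified by qRT-PCR normalised to ACTB, GAPDH and POLR2A.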

CYP3A5 (gene 1577) = assay: LTEA_HepaRG_CYP3A5: Life Technologies and Expression Analysis (LTEA) Assay for CYP3A5 using HepaRG (AID 2283493)
Procedure, shortened: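 qRT-PCR read-out: CYP3A5 transcript in HepaRG lysates, housekeeping-normalized (ACTB/GAPDH/POLR2A), fitted bidirectionally against 0.5% DMSO baseline. Exposure 48 h, eight half-log concentrations up to 100 uM, duplicates.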

[6] = read-out: Fatty Acid-Binding Protein 1 (FABP1), FABP1 (gene 2168); assay: LTEA_HepaRG_FABP1: Life Technologies and Expression Analysis (LTEA) Assay for Fatty Acid-Binding Protein 1 (FABP1) using HepaRG (AID 2283494)
Procedure, shortened: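 FABP1 expression by TaqMan qRT-PCR, normalised to three housekeeping genes, in HepaRG cells after 48 h chemical treatment. Eight-point half-log series topping at 100 uM in 0.5% DMSO, duplicates; gain or loss fitted relative to vehicle.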

[7] = read-out: Cytochrome P450 4A22 (Homo sapiens) (UniProt Q5TCH4); assay: LTEA_HepaRG_CYP4A22: Life Technologies and Expression Analysis (LTEA) Assay for Cytochrome P450 4A22 (CYP4A22) using HepaRG (AID 2283495)
Procedure, shortened: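 Cryopreserved HepaRG cells, plated and cultured 48 h, then switched to serum-free induction medium and treated 48 h (duplicates, up to 100 uM, half-log steps, 0.5% DMSO). Expression change of CYP4A22 was fitted bidirectionally against vehicle.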

[8] = read-out: Cytochrome P450 7A1 (Homo sapiens) (UniProt P22680); assay: LTEA_HepaRG_CYP7A1: Life Technologies and Expression Analysis (LTEA) Assay for Cytochrome P450 7A1 (CYP7A1) using HepaRG (AID 2283496)
Procedure, shortened: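 Using 0.5% DMSO as vehicle and baseline, chemicals were tested in duplicate over an 8-point range from 100 uM on HepaRG cells for 48 h; qRT-PCR signals were normalised to ACTB, GAPDH and POLR2A.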

[9] = read-out: Glutathione S-Transferase (GSTA2), GSTA2 (gene 2939); assay: LTEA_HepaRG_GSTA2: Life Technologies and Expression Analysis (LTEA) Assay for Glutathione S-Transferase (GSTA2) using HepaRG (AID 2283497)
Procedure, shortened: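 GSTA2 transcript levels came from Fluidigm TaqMan qRT-PCR normalized to three housekeeping genes, fitted in both directions against DMSO. HepaRG cultures received chemicals for 48 h in serum-free induction medium (0.5% DMSO), 8 half-log concentrations up to 100 uM, duplicate.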

[10] = read-out: Glutamate-cysteine ligase catalytic (GCLC), GCLC (gene 2729); assay: LTEA_HepaRG_GCLC: Life Technologies and Expression Analysis (LTEA) Assay for Glutamate-cysteine ligase catalytic (GCLC) using HepaRG (AID 2283498)
Procedure, shortened: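 Expression by TaqMan qRT-PCR, normalized to three housekeeping genes (ACTB, GAPDH, POLR2A), with up- or down-regulation fitted against DMSO. HepaRG cells dosed in duplicate for 48 h with 8 half-log concentrations up to 100 uM, vehicle 0.5% DMSO.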

[11] = read-out: Glutamate-cysteine ligase regulatory (GCLM), GCLM (gene 2730); assay: LTEA_HepaRG_GCLM: Life Technologies and Expression Analysis (LTEA) Assay for Glutamate-cysteine ligase regulatory (GCLM) using HepaRG (AID 2283500)
Procedure, shortened: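 HepaRG, 48 h dosing, 100 uM top, half-log x8, 0.5% DMSO vehicle. Readout: GCLM mRNA by TaqMan qRT-PCR, housekeeping-normalized (ACTB/GAPDH/POLR2A). Curves fit bidirectionally vs DMSO baseline.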

[12] = read-out: Glutathione S-transferase M3 (GSTM3), GSTM3 (gene 2947); assay: LTEA_HepaRG_GSTM3: Life Technologies and Expression Analysis (LTEA) Assay for Glutathione S-transferase M3 (GSTM3) using HepaRG (AID 2283501)
Procedure, shortened: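 Changes in GSTM3 expression, an oxidative-stress marker, were scored by bidirectional curve fitting against 0.5% DMSO vehicle. Human HepaRG cultures received chemicals for 48 h in duplicate, highest concentration 100 uM with half-log dilutions.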

[13] = read-out: Heat shock 70 kDa protein 1 (HSPA1A), gene 3303; assay: LTEA_HepaRG_HSPA1A: Life Technologies and Expression Analysis (LTEA) Assay for Heat shock 70 kDa protein 1 (HSPA1A) using HepaRG (AID 2283502)
Procedure, shortened: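 HepaRG, 48 h exposure, 8-pt half-log CRC from 100 uM in 0.5% DMSO, duplicates. Readout: TaqMan qRT-PCR of HSPA1A mRNA, housekeeping-normalized (ACTB/GAPDH/POLR2A). Bidirectional fit vs 0.5% DMSO baseline.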

[14] = read-out: Hypoxia-inducible factor 1-alpha (Homo sapiens) (UniProt Q16665); assay: LTEA_HepaRG_HIF1A: Life Technologies and Expression Analysis (LTEA) Assay for Hypoxia-inducible factor 1 (HIF1A) Trancription factor using HepaRG (AID 2283503)
Procedure, shortened: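 Gain- or loss-of-signal HIF1A mRNA changes are fitted against a DMSO baseline. HepaRG cultures receive eight concentrations, highest 100 uM, for 48 h in serum-free induction medium with 0.5% DMSO.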

[15] = read-out: 3-Hydroxy-3-Methylglutaryl-CoA Synthase 2 (HMGCS2), HMGCS2 (gene 3158); assay: LTEA_HepaRG_HMGCS2: Life Technologies and Expression Analysis (LTEA) Assay for 3-Hydroxy-3-Methylglutaryl-CoA Synthase 2 (HMGCS2) using HepaRG (AID 2283504)
Procedure, shortened: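 Expression of HMGCS2 in human HepaRG liver cells is measured by qRT-PCR 48 h after dosing (highest 100 uM, half-log series, 0.5% DMSO). Values come from bidirectional concentration-response fitting with DMSO as baseline.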

HGF (gene 3082) = assay: LTEA_HepaRG_HGF: Life Technologies and Expression Analysis (LTEA) Assay for Hepatocyte Growth Facto (HGF) using HepaRG (AID 2283505)
Procedure, shortened: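 Gain or loss of HGF mRNA in human HepaRG liver cells after 48 h chemical exposure; eight concentrations up to 100 uM with 0.5% DMSO vehicle, quantified by TaqMan qRT-PCR.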

[16] = read-out: Insulin Like Growth Factor 1 (IGF1), IGF1 (gene 3479); assay: LTEA_HepaRG_IGF1: Life Technologies and Expression Analysis (LTEA) Assay for Insulin Like Growth Factor 1 (IGF1) using HepaRG (AID 2283506)
Procedure, shortened: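 qRT-PCR readout of IGF1 mRNA, normalized to three housekeeping genes, after 48 h chemical exposure of HepaRG cells. Concentrations: 8-point half-log series, top 100 uM, 0.5% DMSO vehicle. Gain or loss fitted against DMSO baseline.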

[17] = read-out: Early growth response protein 1 (EGR1) transcription factor, EGR1 (gene 1958); assay: LTEA_HepaRG_EGR1: Life Technologies and Expression Analysis (LTEA) Assay for Early growth response protein 1 (EGR1) transcription factor using HepaRG (AID 2283490)
Procedure, shortened: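 EGR1 transcript levels quantified by qRT-PCR (Fluidigm arrays) against three housekeeping genes after 48 h chemical exposure of HepaRG cells. Eight-point half-log series topping at 100 uM, 0.5% DMSO vehicle, analyzed for gain or loss.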

[18] = read-out: growth arrest and DNA damage 45 (GADD45G), GADD45G (gene 10912); assay: LTEA_HepaRG_GADD45G: Life Technologies and Expression Analysis (LTEA) Assay for growth arrest and DNA damage 45 (GADD45G) using HepaRG (AID 2283499)
Procedure, shortened: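 Human hepatic HepaRG line treated 48 h with chemicals (eight concentrations, half-log steps from 100 uM); transcript induction or repression of GADD45G scored by qRT-PCR versus DMSO vehicle.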

Measured: AC50

Chain of Cytochrome P450 3A4 (Homo sapiens) (P08684 whole entry, looked up): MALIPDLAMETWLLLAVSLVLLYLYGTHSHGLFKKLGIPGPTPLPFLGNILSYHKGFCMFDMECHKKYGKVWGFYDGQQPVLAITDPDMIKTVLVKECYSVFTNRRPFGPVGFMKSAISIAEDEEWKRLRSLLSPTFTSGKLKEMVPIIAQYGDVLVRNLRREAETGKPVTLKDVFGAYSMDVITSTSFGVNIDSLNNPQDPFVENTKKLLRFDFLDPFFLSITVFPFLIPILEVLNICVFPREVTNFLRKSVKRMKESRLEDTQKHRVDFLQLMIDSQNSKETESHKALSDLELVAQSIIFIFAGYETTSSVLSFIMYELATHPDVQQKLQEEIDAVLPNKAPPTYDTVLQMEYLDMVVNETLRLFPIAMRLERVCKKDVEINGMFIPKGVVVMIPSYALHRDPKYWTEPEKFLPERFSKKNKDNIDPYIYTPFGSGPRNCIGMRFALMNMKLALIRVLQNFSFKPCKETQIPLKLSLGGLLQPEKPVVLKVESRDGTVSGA
Chain of Cytochrome P450 3A7 (Homo sapiens) (P24462 whole entry, looked up): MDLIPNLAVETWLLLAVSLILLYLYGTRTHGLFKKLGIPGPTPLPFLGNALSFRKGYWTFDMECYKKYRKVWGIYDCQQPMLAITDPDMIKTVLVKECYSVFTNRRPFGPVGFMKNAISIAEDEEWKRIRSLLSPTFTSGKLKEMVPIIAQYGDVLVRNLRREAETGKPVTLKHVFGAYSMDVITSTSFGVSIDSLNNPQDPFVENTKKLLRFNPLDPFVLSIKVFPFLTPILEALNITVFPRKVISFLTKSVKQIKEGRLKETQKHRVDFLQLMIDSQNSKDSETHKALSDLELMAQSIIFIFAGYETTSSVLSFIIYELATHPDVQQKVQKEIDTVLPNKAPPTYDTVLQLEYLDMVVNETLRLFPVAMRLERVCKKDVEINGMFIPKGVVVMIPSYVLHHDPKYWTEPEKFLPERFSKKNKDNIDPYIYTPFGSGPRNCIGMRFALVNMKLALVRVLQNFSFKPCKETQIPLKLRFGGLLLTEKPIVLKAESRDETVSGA
Chain of Hypoxia-inducible factor 1-alpha (Homo sapiens) (Q16665 whole entry, looked up): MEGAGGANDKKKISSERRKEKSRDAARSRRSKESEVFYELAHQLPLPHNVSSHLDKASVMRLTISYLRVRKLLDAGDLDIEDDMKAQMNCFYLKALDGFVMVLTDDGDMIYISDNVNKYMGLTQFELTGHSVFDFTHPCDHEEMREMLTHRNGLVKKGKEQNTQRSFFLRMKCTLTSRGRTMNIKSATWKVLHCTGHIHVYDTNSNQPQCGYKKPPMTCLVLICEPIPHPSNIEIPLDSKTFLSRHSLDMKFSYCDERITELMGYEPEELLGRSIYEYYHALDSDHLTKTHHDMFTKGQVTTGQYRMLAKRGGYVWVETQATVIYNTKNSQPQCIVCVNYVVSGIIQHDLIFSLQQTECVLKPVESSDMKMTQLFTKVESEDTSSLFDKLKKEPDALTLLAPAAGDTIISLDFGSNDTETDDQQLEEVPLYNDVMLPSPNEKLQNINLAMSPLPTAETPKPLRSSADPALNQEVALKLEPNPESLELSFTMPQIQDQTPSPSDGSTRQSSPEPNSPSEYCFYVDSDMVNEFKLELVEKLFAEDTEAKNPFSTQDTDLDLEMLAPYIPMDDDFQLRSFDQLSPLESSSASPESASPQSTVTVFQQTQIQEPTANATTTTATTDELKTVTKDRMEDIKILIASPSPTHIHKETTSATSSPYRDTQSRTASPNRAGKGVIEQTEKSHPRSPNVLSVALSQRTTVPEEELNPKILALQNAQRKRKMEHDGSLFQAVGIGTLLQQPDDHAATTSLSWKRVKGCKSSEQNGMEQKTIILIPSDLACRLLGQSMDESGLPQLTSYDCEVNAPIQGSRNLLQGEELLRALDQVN

CCCCCCCCOC(=O)c1ccccc1C(=O)OCCCCCCCC
not listed: [17] | [18]
inactive: all other assays above

CCCCCCCCCc1ccc(O)cc1
active: [6] 50 µM | [7] 31.9 µM | [15] 50 µM
not listed: CYP3A5 (gene 1577) | [18]
inactive: all other assays above

CC(c1ccc(O)cc1)(c1ccc(O)cc1)c1ccc(O)cc1
inactive: [2] | [3] | [7] | [11] | [12] | [13] | [14]
active: [1] 23.6 µM | [17] 81 µM | [4] 38.7 µM | [5] 20.7 µM | CYP3A5 (gene 1577) 37.1 µM | [6] 75.8 µM | [8] 67 µM | [9] 37.3 µM | [10] 73.4 µM | [18] 75.1 µM | [15] 85.1 µM | HGF (gene 3082) 25.1 µM | [16] 92 µM

CC(C)C(=O)OCC(C)(C)C(OC(=O)C(C)C)C(C)C (stereo unspecified)
not listed: [17] | [18]
inactive: all other assays above

CC(C)(c1ccccc1)c1ccc(O)cc1
active: [8] 88.7 µM | [9] 87.3 µM | HGF (gene 3082) 83.2 µM
not listed: CYP3A5 (gene 1577)
inactive: all other assays above

CCCCCCOC(=O)c1ccccc1C(=O)OCCCCCC
active: [7] 83.9 µM
not listed: [17] | [18]
inactive: all other assays above
